# High-throughput results from PubChem BioAssay.
# SW480 rereplic: inducers of DNA re-replication in SW480 colon cancer cells; hit rate 1.8% among 340,000; SW480 DNA re-replication, Hoechst DNA content imaging, 48 h; Potency, µM (top dose mostly 46.1 µM), hits mostly activators; AID 624297; also: nearly all actives have a fitted effect of over 55% in size
#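 Compounds, transferred as 23 nL by pin tool, were incubated with cells for 48 hr; DNA content per nucleus was then quantified by Hoechst staining and fluorescence plate imaging.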
# MCF10A rerep: DNA re-replication induction in MCF 10a cells | MCF 10A DNA re-replication, Hoechst nuclear intensity, 48 h | Potency, µM (highest dose often 46.1 µM), hits mostly activators | hit rate 2.9% among 350,000 | AID 624296; also: nearly all actives have a fitted effect of over 50% in size
# PINK1 expr mod: modulators of PINK1 expression; PINK1 immunofluorescence, high-content cytometry, 24 h; Potency, µM (titrated, usually from 76.6 µM), hits mostly activators; hit rate 0.2% among 410,000; AID 624263; active = well fitted activation curve with a large enough effect; inconclusive = small, poorly fitted or top-dose-only effect; cell line not stated here; also: nearly all actives have a fitted effect of over 65% in size
#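 Fluorescence from anti-PINK1 antibody, together with nuclear and cell stains, was scanned on a laser-scanning cytometer. Before staining, stable-line cells were incubated 24 hours with compounds at 5 concentrations; primary antibody 12 h at 10 degrees C.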
# KB-3-1 tox: kills parental KB-3-1 adenocarcinoma cells. KB-3-1 viability, CellTiter-Glo ATP luminescence, 72 h. Potency, µM (highest dose often 46.1 µM), usual class: cytotoxic. hit rate 1.4% among 400,000. AID 1347075; also: nearly all actives have a fitted effect of over 60% in size
#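 Screening of KB-3-1 cells (DMEM, 10% FBS, phenol-red free) ran from lowest to highest compound concentration; after 72 h at 37 °C viability was read luminescently and curves fitted.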
# ALOX12 inh: inhibitors of human 12S-lipoxygenase ALOX12; AID 1671190; Potency, µM (highest dose often 108 µM), hits mostly inhibitors; hit rate 1.1% among 580,000; P18054; purified 12hLO, xylenol orange hydroperoxide absorbance
# Target sequence (P18054 whole entry, looked up): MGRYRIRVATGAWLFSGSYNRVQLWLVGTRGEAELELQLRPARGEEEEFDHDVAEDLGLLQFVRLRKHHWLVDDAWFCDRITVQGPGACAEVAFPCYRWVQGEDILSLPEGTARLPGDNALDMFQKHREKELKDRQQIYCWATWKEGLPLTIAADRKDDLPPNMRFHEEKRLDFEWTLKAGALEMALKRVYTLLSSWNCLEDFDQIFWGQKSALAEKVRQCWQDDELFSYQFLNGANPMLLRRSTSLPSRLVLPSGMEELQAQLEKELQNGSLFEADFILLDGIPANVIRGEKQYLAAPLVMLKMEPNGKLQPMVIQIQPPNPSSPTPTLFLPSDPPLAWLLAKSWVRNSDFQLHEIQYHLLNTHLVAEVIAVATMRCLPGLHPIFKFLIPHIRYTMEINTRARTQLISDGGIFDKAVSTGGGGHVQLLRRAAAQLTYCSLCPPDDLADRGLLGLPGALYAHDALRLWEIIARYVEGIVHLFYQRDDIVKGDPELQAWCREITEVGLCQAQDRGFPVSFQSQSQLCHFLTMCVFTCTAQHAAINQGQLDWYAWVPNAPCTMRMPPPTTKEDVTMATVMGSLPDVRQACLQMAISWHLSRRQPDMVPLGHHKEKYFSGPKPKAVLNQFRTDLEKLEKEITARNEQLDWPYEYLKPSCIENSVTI
#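 Hydroperoxide product was detected by ferrous iron/xylenol orange as the 573 to 405 nm absorbance ratio. Arachidonic acid at 40 uM (final) was turned over for 30 min at room temperature by 150 nM human 12hLO, pH 7.0 Hepes buffer, after 15 min compound preincubation.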
# KB-V1 MDR tox: kills drug-selected multidrug resistant KB-V1 cells; hit rate 3.4% among 400,000; Potency, µM (top dose mostly 46.1 µM), most hits filed as cytotoxic; AID 1347076; KB-V1 MDR cells viability, CellTiter-Glo, 72 h; also: nearly all actives have a fitted effect of over 60% in size
#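 Cytotoxicity via CellTiter-Glo luminescence after 72 h compound exposure at 37 degrees C. Cells: drug-selected KB-V1 line, DMEM phenol-red free plus 10% FBS. Compounds tested at multiple concentrations; normalized data fitted to concentration-effect curves.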
# Numbers stand for hits; . = inactive; ? = inconclusive; / = no result given; ! = not active in a repeat; [ ] = remark or other dose. This is a sample that favours compounds with a hit; in the whole collection about 5.8% have one here. Unless noted, calls follow the shape of the dose curve; as a rule, active = well fitted curve in the direction sought with a large enough effect; inconclusive = small, poorly fitted or top-dose-only effect, or another doubt; inactive = no such curve, though single readings can be large; an effect the other way counts as inactive or inconclusive.
SMILES,SW480 rereplic,MCF10A rerep,PINK1 expr mod,KB-3-1 tox,ALOX12 inh,KB-V1 MDR tox
O=c1c2ccccc2nc(/C=C/c2ccc([N+](=O)[O-])o2)n1-c1ccc(O)cc1,4.6µM,?,40µM,?,.,?
O=C(C[C@@H]1NCCC[C@@H]1O)Cn1cnc2ccccc2c1=O,/,/,/,/,.,/
COP(=O)(OC)c1nc(-c2cccc3ccccc23)oc1NCCc1ccccc1,?,21µM,.,.,.,?
CC1(C)C(C=C(Cl)Cl)C1C(=O)OCc1cccc(Oc2ccccc2)c1 (configuration not stated),.,0.0052µM!,.,.,.,.
O=C(COc1ccc(F)cc1)N1CCN(Cc2cc(=O)n3nc(-c4ccc(F)cc4)sc3n2)CC1,/,/,/,/,.,/
CC(C)CCCn1c(O)c(/C=C2/C=CC=N2)c(=O)[nH]c1=O,13µM,18µM,.,16µM,.,?
COC(=O)C1=C(c2cccc(OCc3ccccc3)c2)C[C@@H]2CC[C@H]1N2C(=O)NCc1ccc(F)cc1,.,.,.,.,.,?
CC(=NCc1ccc(F)cc1)c1c(O)n(C)c(=O)n(C)c1=O,.,?,.,5.8µM,.,?
Cc1[nH]n(-c2ccccc2)c(=O)c1C(c1ccc([N+](=O)[O-])cc1)c1c(C)[nH]n(-c2ccccc2)c1=O,.,23µM,40µM,?,/,.
CCC1C(c2cc(OC)c(OC)c(OC)c2)c2cc3c(cc2OC1N1CCCC1)OCO3 (configuration not stated),8.2µM,4.11µM,.,4.11µM,?,5.17µM
COc1ccc(-c2ccc3c(c2)CN(c2cccc(Cl)c2)Cc2cnnn2-3)cc1,/,/,.,.,18µM,.
S=P(NCCSCc1ccccc1)(N1CC1)N1CC1,9.2µM,15µM,.,.,.,.
CCC(=NCC1CCCO1)c1c(O)n(Cc2ccccc2)c(=O)[nH]c1=O (configuration not stated),.,.,.,.,.,4.1µM
O=c1c2ccccc2nc(/C=C/c2ccccc2)n1-c1ccc(O)cc1,?,.,.,.,.,?
CC(C)(C)CN1CCC2(CN[S+](=O)([O-])c3cccnc3O2)C1 (configuration not stated),/,/,/,/,.[6.33 µM],/
COCCCn1c(N)c(C(=O)OC(C)COC)c2nc3ccccc3nc21 (configuration not stated),.,.,.,.,.,?
Cn1cc(CN2CCN(C(=O)COc3ccccc3)CC2)ccc1=O,/,/,/,/,.,/
CCOc1cccc(=NC2CCCCC2)c2c(C)n(C)c(C)c12,.[9.22 µM],.,16µM,18µM,.,?
CCCCCCCCCC(CC)c1ccc(S(=O)(=O)O)cc1 (configuration not stated),?,.,/,/,23µM,/
O=[S+]1([O-])NCC2(CCN(CC3CCCC3)C2)Oc2ncccc21 (configuration not stated),/,/,/,/,.[6.33 µM],/
COC(=O)Cc1ccccc1,/,/,/,/,.,/
c1ccc(/N=C2\N=C(Nc3ccccn3)c3ccccc32)nc1,?,.,.,.,.,2.9µM
S=P(NCCNP(=S)(N1CC1)N1CC1)(N1CC1)N1CC1,?,?,.,.,.,.
N#Cc1cc2c(nc1SCC(=O)Nc1cccc(C(F)(F)F)c1)C1CCN2CC1,/,/,.,?,.,9.2µM
CCOP(=O)(OCC)c1nc(-c2cccc3ccccc23)oc1NCc1ccccc1,?,?,.,.,.,9.2µM
SMILES,SW480 rereplic,MCF10A rerep,PINK1 expr mod,KB-3-1 tox,ALOX12 inh,KB-V1 MDR tox
CC(C)n1c(/C=C/[C@@H](O)C[C@@H](O)CC(=O)O)c(-c2ccc(F)cc2)c2ccccc21,.,.,.,15µM,.,18µM
CCCCn1c(O)c(C(CC)=NCc2ccc(F)cc2)c(=O)[nH]c1=O,.,.,.,?,?,10µM
N#Cc1cc2c(nc1SCC(=O)Nc1cc(Cl)cc(Cl)c1)C1CCN2CC1,.,2.31µM,?,.,.,4.61µM
O=C(NCc1cccnc1)c1cn(Cc2ccccc2)c2ccccc12,/,/,/,/,.,/
Cc1cc(C(=O)OCC(=O)Nc2ccccc2F)c(C)n1C1CC1,.,.,.,.,?,.
NC(Cc1ccc(F)cc1)c1ccccc1 (configuration not stated),/,/,/,/,.,/
O=C1c2ccccc2-c2cccc3cccc1c23,.,.,.,.,?,.
O=C(/C=C/c1ccccc1)C1C(=O)c2ccccc2C1=O,.,?,.,?,.,3.7µM
O=C1CN=C(c2cc([N+](=O)[O-])ccc2Cl)c2cc([N+](=O)[O-])ccc2N1,1.6µM,?,.,.,.,.
CC(=O)OC12COC1CC(O)C1(C)C(=O)C(O)C3=C(C)C(O)CC(O)(C(OC(=O)c4ccccc4)C21)C3(C)C (configuration not stated),8.2µM,0.82µM,.,0.52µM,.,.
CCOC(=O)C1(c2ccccc2)CCN(CCC(=O)Nc2ccccc2OC)CC1,.,.,.,.,.,.
CCCOP(=O)(OCCC)C(Nc1ccc(C(C)C)cc1)c1ccc([N+](=O)[O-])cc1 (configuration not stated),20.6µM,?,.,?,.,11.6µM
CC1(C)OC(c2ccccc2)=C/C(=C/C=C2C(=O)NC(=S)NC2=O)O1,?,?,?,.,.,?
COC(=O)[C@@H]1[C@@H](C(=O)OC)C2(c3ccccc3-c3ccccc32)N(c2ccc(Cl)cc2)N1C#N,9.2µM,7.08µM,.,?,.,?
O=C1NC(=O)N(c2cccc(Br)c2)C(=O)/C1=C/c1ccsc1,.,.,.,.,45µM,.
COc1ccc([C@H]2C[C@@H](O)[C@@H](O)[C@@H]2NCC2CCCC2)cc1,/,/,/,/,.,/
C=CCc1cc(C=C2C(=O)N(C)C(=O)N(C)C2=O)cc(OCC)c1OCc1ccccc1,.,?,?,?,?,16µM
CCN(C(=O)COC(=O)c1cc(C)n(C2CC2)c1C)c1ccccc1,.,?,.,.,.,2.6µM
CC(C)[C@H]1CC2C3CC=C4C[C@@H](O)CC[C@]4(C)C3CC[C@]2(C)[C@H]1O (some centres not stated),?,18.4µM,.,.,.,.
O=C1C2CC=CCC2C(=O)N1SC(Cl)(Cl)Cl (configuration not stated),6.7µM,4.2µM,/,/,40µM,/
CN(C)C(=S)SSC(=S)N(C)C,1.33µM,21.1µM!,.,.,?,.
COc1ccc(-c2cn(C[C@H]3CC4CCN3C[C@@H]4C(=O)NC3CCCCC3)nn2)cc1 (some centres not stated),/,/,/,/,.,/
